Experimental data taken from PubChem BioAssay (NCI).
About 79,000 compounds went through this panel and 15% of them were active in at least one assay; those are over-represented in the sample as a whole. No stated cut-off is given here; in the data, active means growth inhibition above about 70%; inactive means the rest.

Columns and labels:
[1] = NCI Yeast Anticancer Drug Screen. Data for the rad50 strain (AID 155);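 further: 0% = growth of vehicle-only cultures of the same strain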; details: S. cerevisiae rad50 strain growth inhibition; at 50.0 µM; stronger effect = higher value
In short: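 A DNA repair-deficient yeast mutant serves as the test organism; compound-induced growth inhibition is calculated against vehicle-treated cells.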

[2] = NCI Yeast Anticancer Drug Screen. Data for the mec2-1 strain (AID 157); details: S. cerevisiae mec2-1 strain, at 50.0 µM, stronger effect = higher value
In short: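 Test agents were screened against the mec2-1 yeast strain, with defined DNA repair or cell cycle alteration. Growth was scored as inhibition against vehicle-only controls.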

[3] = NCI Yeast Anticancer Drug Screen. Data for the sgs1 mgt1 strain (AID 161);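 further: 0% = growth of cultures given vehicle only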; details: S. cerevisiae sgs1 mgt1 strain, at 50.0 µM, stronger effect = higher value
In short: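 Test agents were incubated with a DNA-repair-mutant yeast strain. Growth was then read and compared against vehicle-treated controls.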

[4] = NCI Yeast Anticancer Drug Screen. Data for the cln2 rad14 strain (AID 165);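 further: 0% = growth equal to vehicle treated cultures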; details: S. cerevisiae cln2 rad14 strain, at 50.0 µM, stronger effect = higher value
In short: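 Growth of compound-exposed yeast (cln2 rad14 genotype) measured and expressed as inhibition relative to vehicle.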

[5] = NCI Yeast Anticancer Drug Screen. Data for the bub3 strain (AID 167); details: S. cerevisiae bub3 mutant strain, at 50.0 µM, stronger effect = higher value
In short: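 Inhibition values come from growth of compound-treated mutant yeast normalised to vehicle-treated controls.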

[6] = NCI Yeast Anticancer Drug Screen. Data for the mlh1 rad18 strain (AID 175); details: S. cerevisiae mlh1 rad18 strain growth inhibition; at 50.0 µM; stronger effect = higher value
In short: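 In this whole-cell yeast screen, a strain with altered DNA damage repair is challenged with compound, and its growth is measured against matched vehicle-treated controls.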

Measured: growth inhibition

COc1cc(C)c(N)cc1N
inactive: [1] -2.7% | [2] -16.9% | [3] 11.3% | [4] -14% | [5] -1% | [6] 15.7%

CCCCN(C(C)=O)c1ccccc1
inactive: [1] -8.8% | [2] 9.45% | [3] 4.2% | [4] -6.15% | [5] -9.4% | [6] 1.1%

Cc1c(C#N)c(N)[nH]c(=S)c1C#N
inactive: [1] 5.5% | [2] 20.2% | [3] 4.95% | [4] 1.25% | [5] 0.45% | [6] 11.3%

CN1CCC(O)(c2ncc(Br)c3ccccc23)CC1
inactive: [1] 17.1% | [2] -7.8% | [3] 24.9% | [4] 10.8% | [5] 11.2% | [6] 39.6%

CC1CC(C#N)=C2NCCCCN2C1=O (stereo unspecified)
inactive: [1] -21.6% | [2] -44.8% | [3] -2.25% | [4] 3.65% | [5] -7.9% | [6] -14.3%

CC(C)OC(CCCl)c1ccccc1 (stereo unspecified)
inactive: [1] -6.4% | [2] -45.5% | [3] -4.85% | [4] 5.6% | [5] -23.7% | [6] 3.1%

O=C(CCl)Nc1cc(C(F)(F)F)ccc1Cl
inactive: [1] -0.15% | [2] 1.75% | [3] 18.1% | [4] 4.85% | [5] 23.9% | [6] 1.15%

Cn1c(-c2ccccc2)c2c(=O)oc3ccccc3c2c1-c1ccccc1
inactive: [1] -14.6% | [2] 8.8% | [3] 9.55% | [4] 1.8% | [5] 8.25% | [6] 19.1%

C/C(=N/Nc1ccc([N+](=O)[O-])cc1[N+](=O)[O-])C(CC(C(=O)Nc1ccccc1C)/C(C)=N\Nc1ccc([N+](=O)[O-])cc1[N+](=O)[O-])C(=O)Nc1ccccc1C (stereo unspecified)
inactive: [1] 18.4% | [2] 25.9% | [3] 4.9% | [4] 10.3% | [5] 8.75% | [6] 43.6%

CCCCCCCC/C=C\CCCCCCCC(=O)NCCN(CCN)C(=O)CCCCCCC/C=C\CCCCCCCC
inactive: [1] -20.9% | [2] -18.4% | [3] -16.8% | [4] -20.6% | [5] -41.9% | [6] -23.8%

Oc1ccc(Cl)cc1/C=N\N=C\c1cc(Cl)ccc1O
inactive: [1] -50.3% | [2] -1.1% | [3] 5.75% | [4] -36.1% | [5] 3.15% | [6] 8.85%

Cc1nc(N)[nH]c(=O)c1CCCN(c1ccccc1)S(=O)(=O)c1ccc(N)cc1
inactive: [1] 9.4% | [2] -1.35% | [3] -2.3% | [4] -22.9% | [5] -2.35% | [6] 19.6%

COC(=O)Cc1c(C(C)=O)[nH]c2ccccc12
inactive: [1] 19.5% | [2] 9.2% | [3] 4.35% | [4] 20.6% | [5] 4.25% | [6] 13.1%

CC1CN1C(=O)Nc1cccc2c(NC(=O)N3CC3C)cccc12 (stereo unspecified)
inactive: [1] -21.9% | [2] -12.4% | [3] -8.85% | [4] -15.8% | [5] 22.4% | [6] -2.45%

CCc1[nH]nc(-c2n[nH]c(CC)c2C)c1C
inactive: [1] -66.8% | [2] -24.9% | [3] -20.1% | [4] -26.4% | [5] -13.7% | [6] -9.3%

N=C1CCCC1C(=S)SCCC(N)=O (stereo unspecified)
inactive: [1] -11.8% | [2] -30.2% | [3] -51.5% | [4] 6.8% | [5] -30.8% | [6] 6.15%

N#CC(C(=O)C(N)=O)c1ccccc1Cl (stereo unspecified)
inactive: [1] -13.5% | [2] -26.8% | [3] -6.8% | [4] -0.7% | [5] -12.2% | [6] -17.3%

OCC1C2C=CC(O2)[C@H]1CO (stereo partly specified)
inactive: [1] 1.65% | [2] -3.75% | [3] -11.8% | [4] -27.9% | [5] -24.9% | [6] -6.95%

O=C(Nc1c(Cl)c(Cl)c2c(c1Cl)Cc1cc(Cl)ccc1-2)C(Cl)Cl
inactive: [1] 36.9% | [2] 10.7% | [3] 1.5% | [4] 26.1% | [5] 3.85% | [6] 25.4%

CCC(C(N)=O)C(N)=O
inactive: [1] -20.1% | [2] -27.9% | [3] -34.5% | [4] 15.8% | [5] -1.3% | [6] -6.1%

CSc1cccc(N=C(C#N)C2=C(O)c3ccccc3C2=O)c1
inactive: [1] 21.1% | [2] 1.85% | [3] 9.65% | [4] 38.6% | [5] 21.5% | [6] 24.4%
